# Screens (PubChem)
# This is one part of a sample in which hits are shown more often than they occur.
# Pf Dd2 growth: Plasmodium falciparum Dd2 growth inhibition | P. falciparum Dd2 growth, SYBR Green, 72 h | Potency, µM (titrated, usually from 28.9 µM), for inactives: at the highest dose activity, negative = inhibition, hits mostly inhibitors | 120,000 compounds, 4.3% hits | AID 1347417; active means well fitted inhibition curve with a large enough effect;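 further: plate controls were DMSO vehicle for no effect and reference drug for full effect; nearly all actives have a fitted effect of over 65% in size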
#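 Infected erythrocytes (Dd2, 0.3% parasitemia, 2.5% hematocrit final) are added to compound in RPMI-1640/Albumax II medium, grown 72 h at 37C in low oxygen, then lysed with saponin/Triton-X containing SYBR Green and read by fluorescence.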
# An asterisk follows results filed as active; i = inactive; ! = not active in a repeat; [ ] = another dose, or the depositor's remark. Potency means the concentration at half of the fitted maximal effect.
SMILES,Pf Dd2 growth
CCn1ncc(N2CCC(NC(=O)c3cccs3)CC2)cc1=O,-8.2%
CC(C)OCCCNC(=O)c1ccc2c(c1)N(S(C)(=O)=O)CC2,i
COc1ccc2nc(C[C@@H]3C[C@@H](C(C)C)[C@H](CNC(=O)NC4CCCCC4)C=C3C)[nH]c2c1,i
COC[C@]1(O)CCN(C(=O)c2csc(C)c2)CC1(C)C,5.9%
N#Cc1cccc(-c2ccc(=O)n3c2[C@@H]2C[C@@H](CN(C(=O)NC4CCCCC4)C2)C3)c1,15.3%[44.1 µM]
CC(C)(C)NC(=O)N1CCCCCCNC(=O)[C@@H]2C[C@@H](C(=O)N3CCc4ccccc4C3)C[C@@H]21,4.47µM*
Cc1c(Cl)cccc1Nc1nn2c(=O)c3ccc(C(=O)NCCC4=CCCCC4)cc3nc2s1,3.98µM*
O=C(Cc1ccc(Cl)cc1)NCc1nnc2cc(-c3nc(C4CC4)no3)ccn12,0.447µM*
COc1ccc(C(=O)N2C[C@@H]3OCC(=O)N(Cc4ccccc4)[C@@H]3C2)cc1,12.7%[44.1 µM]
COc1ccc(-c2nc(C)nc3c2CCN(CC2CC2)CC3)cc1,i
COc1ccc(CN2CC3(CCN(S(=O)(=O)C(C)C)CC3)C2=O)cc1,-20.3%
COc1ccc2[nH]c3c(c2c1)CCNC31CCN(C(=O)c2cnn(C)c2)CC1,10.0%
CC(C)N(C)Cc1nnnn1CC(=O)NCc1cn[nH]c1-c1ccc(F)cc1,2.5%
CC(C)N1C[C@H](O)C[C@H]1c1nnc2n1CCN(C(=O)c1ccsc1)C2,29.6%
O[C@@H]1C[C@@H](c2nc(-c3ccc4c(c3)OCO4)no2)N(CC2CCCCC2)C1,i
CCCNC(=O)NCC1c2cc(OC)c(OC)cc2CCN1C(=O)NCC (stereo unspecified),-18.3%
CCC(=O)Oc1ccc(/C=C(\C#N)c2nc3ccccc3[nH]2)cc1OC,-11.9%
COC(=O)C1=C(C)N=C2SC=C(CC(=O)NC3CC4CCC3C4)N2C1c1ccsc1 (stereo unspecified),i
COc1ccc(CCc2nc3nccc(-c4ccc(OC)cc4F)n3n2)cc1,i
CCOc1ccccc1NC(=O)CN1C(=O)C(=O)c2ccccc21,157.7%[5.79 µM]
COC1CCC(C(=O)NCC2COc3ncncc3C(=O)N2Cc2ccccc2)CC1 (stereo unspecified),10.2%[44.1 µM]
N#Cc1ccc(CN2CCC(N3CCNC3=O)CC2)cc1,12.9%[44.1 µM]
CCCC(=O)Nc1cc(C)c(O)c(-c2nc3ncccc3o2)c1,11.0%
CCOC(=O)c1c(C)sc(-c2c(-c3ccc4c(c3)OCCO4)[nH]c3c2c(=O)n(C)c(=O)n3C)c1O,8.91µM*
O=C(c1ccc(C(F)(F)F)cc1)N1CCC2(CC(c3cccnc3)=NO2)C1 (stereo unspecified),3.1%
SMILES,Pf Dd2 growth
COc1ccccc1N1CCC(N2CCN(CCCc3ccccc3)C(CCO)C2)CC1 (stereo unspecified),10µM*
O=C(NCCCN1CCCCCC1)c1ccc2c(c1)sc1nc(-c3ccccc3)cn12,10µM*
Cc1cc2cccc(C(=O)N[C@H]3CCOC[C@H]3C3CCOCC3)c2o1,8.2%
Cc1ccc(C)c(CN2C(=O)NC3(CCN(C(=O)c4ccncc4)CC3)C2=O)c1,-6.1%
CCOc1ccccc1NC(=O)Cn1c(-c2ccc(F)cc2)nc(C)cc1=O,-19.2%
COc1cc(C(CC(=O)Nc2cccc(C(C)=O)c2)N2Cc3ccccc3C2=O)cc(OC)c1OC (stereo unspecified),10µM*
O=C(NCc1ccccn1)C1CCN(Cc2cc3n(n2)CCNC3)CC1,-7.5%
COc1ccc2sc(N(Cc3cccnc3)C(=O)CCc3ccccc3)nc2c1,-7.5%
O=C(Nc1ccccc1)[C@H]1O[C@H](CCN2CCN(c3ccccn3)CC2)CC[C@@H]1O,-2.7%[44.1 µM]
O=C(NC1CCCC1)c1ccc(N2CC3CC(C2)[C@H]2CCCC(=O)N2C3)nc1 (stereo partly specified),-16.8%
COC(=O)c1ccc(NC(=O)CSc2nc3c(c(=O)n(C)c(=O)n3C)n2Cc2ccccc2)cc1,25.5%
O=S(=O)(c1cccnc1)N1CCC(c2nc(C3CC3)no2)C1 (stereo unspecified),38.1%
CN1CCC2(C1)CN(CC1CCOCC1)c1ccc(C(=O)NCC(F)(F)F)cc12 (stereo unspecified),i
O=C(c1ccc(Cl)cc1)N1CCC2(CC1)CN(c1ccccc1)C(=O)c1ccccc1O2,-17.1%
O=C(C1COc2ccccc2O1)N(Cc1cccnc1)c1nc2ccc(F)cc2s1 (stereo unspecified),i
COCc1nc(C2CCCN(C(=O)c3cccc(C)c3)C2)no1 (stereo unspecified),59.2%
Cn1cccc1CN1CC[C@@H]2C(=O)NCCCCCCN(Cc3ccncc3)[C@@H]2C1,6.31µM*
COc1cc(SC)ccc1C(=O)N[C@H]1C[C@H]2C(=O)Nc3ccc(-c4ccc5c(c4)OCO5)cc3C(=O)N2C1,-19.9%
OC1(c2csc(CN3CCN(c4ccccn4)CC3)n2)CCN(Cc2ccccc2)CC1,8.91µM*
Cc1ccccc1S(=O)(=O)N1CCC(c2noc(-c3ccccn3)n2)C1 (stereo unspecified),i[5.79 µM]
CNC(=O)[C@@H](Cc1ccccc1)N1CCC[C@H]1C(=O)N1CCCCC1,-24.2%[44.1 µM]
COC[C@@H]1CN(c2cnccn2)C[C@H]1C(=O)NCc1ccccc1F,8.5%
COc1cccc(C(=O)N2CCC(C3CCN(S(C)(=O)=O)CC3)C2)c1 (stereo unspecified),15.0%
O=C1CO[C@H]2CN(Cc3c[nH]c4ccccc34)C[C@H]2N1Cc1ccc(F)cc1,5.01µM*
Cc1ccc(C(=O)N2C[C@@H](COCC(N)=O)[C@H](c3ccncc3)C2)cc1,4.6%
SMILES,Pf Dd2 growth
CC1CCN(C(=O)c2ccccc2OCC2CCCN(C(=O)c3ccncc3)C2)CC1 (stereo unspecified),-0.4%
Cc1ccc(-c2ccccc2C=O)cc1Cl,14.1%[44.1 µM]
O=c1[nH]c(C2CCCN(Cc3cccc(-c4cccs4)c3)C2)nc2ccc(F)cc12 (stereo unspecified),8.91µM*!
Cc1ccc(C)c(Nc2nn3c(=O)c4ccc(C(=O)NCCc5ccccc5)cc4nc3s2)c1,6.4%
c1cc2nc(C3CCNC3)[nH]c2cn1 (stereo unspecified),i
Cn1cc([C@@H](NC(=O)CCc2c[nH]c3ccccc23)C2CC(O)C2)cn1 (stereo partly specified),-2.5%
CN(C)c1ccc(C(=O)N2CCN(S(C)(=O)=O)[C@H](C(=O)N[C@@H](CC3CCCCC3)C(N)=O)C2)cc1,i
Cc1cc(C(=O)N2CCC(Oc3ccccc3)C2)n(C)n1 (stereo unspecified),i
COc1cccc(CC(=O)N2CCCN(S(C)(=O)=O)C(c3ccccc3)CC(=O)NCC2)c1 (stereo unspecified),-11.4%
Cc1nn(-c2ccc(C(F)(F)F)cc2)c(C)c1[C@@H]1C=C[C@@H](NC(=O)Nc2ccccc2)C1,11.2µM*
COc1ccccc1C(=O)N1CCCCCC1CN1CCOCC1 (stereo unspecified),2.7%
COCc1cc(C[C@H]2CNCC[C@H]2CC(=O)NCc2ccccc2OC)no1,i
COc1cccc(-n2c(SCC(=O)c3ccccc3)nc3c([nH]c4ccccc43)c2=O)c1,7.6%
CCOC(=O)N1CCc2c(sc(NCc3cc(OC)ccc3OC)c2C(=O)Nc2cc(OC)ccc2OC)C1,11.2µM*
CCOc1ccc(C(=O)Nc2ccc3nc(Nc4cccc(C(F)(F)F)c4)cc(C)c3c2)cc1OCC,3.16µM*
